These results are taken from PubChem BioAssay.

A number with no mark means an inactive call. How the calls were made is not given here.

For orientation: inhibition means the relative decrease from the control value, in per cent.

Pantothenate synthetase (Mycobacterium tuberculosis (strain ATCC 25618 / H37Rv)), sequence (P9WIL5 whole entry, looked up): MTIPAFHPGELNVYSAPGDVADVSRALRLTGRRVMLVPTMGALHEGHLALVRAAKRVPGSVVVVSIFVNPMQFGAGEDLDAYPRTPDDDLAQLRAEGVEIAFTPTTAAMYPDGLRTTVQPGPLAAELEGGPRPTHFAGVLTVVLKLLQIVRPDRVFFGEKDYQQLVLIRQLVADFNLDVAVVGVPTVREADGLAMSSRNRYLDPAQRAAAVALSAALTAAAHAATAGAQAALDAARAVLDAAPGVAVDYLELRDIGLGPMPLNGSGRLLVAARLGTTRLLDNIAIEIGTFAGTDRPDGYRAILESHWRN

This assay addresses Pantothenate synthetase (Mycobacterium tuberculosis (strain ATCC 25618 / H37Rv)) (UniProt P9WIL5). Put plainly: Recombinant Mtb pantothenate synthetase (PanC) inhibitors, coupled enzyme, confirmatory (AID 375).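 Further: 0% = full reaction with vehicle and 100% = no enzyme background.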 The conditions noted are these: coupled enzyme assay; at 10 µM, stronger effect = higher value.
As to `Nc1nc(N)c2nc(-c3ccccc3)c(N)nc2n1`, the inhibition was 0%.

In the case of `O=C(OC1CCc2ccccc2C1=O)c1ccccc1O` (stereo not given), the inhibition was 0%.

As to `O=C(Cn1cnc2c(nnn2-c2ccc(F)cc2)c1=O)NCc1ccco1`, the inhibition was 0%.

Regarding `Cc1cc(NC(=O)CCC(=O)N(CCc2ccccc2)C(C(=O)NC2CCCC2)c2ccco2)no1` (stereo not given), the inhibition is 7%.

Take `O=C(CSc1nnc(Cn2c(=O)sc3ccccc32)n1-c1ccccc1)Nc1nccs1`: the inhibition was 1%.

On to `Cc1cc(NC(=O)c2ccc3nc(-c4ccccc4)c(-c4ccccc4)nc3c2)no1`, for which the inhibition is 0%.

As for `CC(=O)N(CCc1ccccc1C)Cc1cc2cc3c(cc2[nH]c1=O)OCO3`, the inhibition was 7%.

For `O=C(NCCOC(=O)C1COc2ccccc2O1)C1COc2ccccc2O1` (stereo not given), the inhibition is 0%.

As for `COc1ccc(N2CCN(C(=O)Cc3ccc(-n4c(=O)[nH]c5ccccc5c4=O)cc3)CC2)cc1`, the inhibition was 6%.

`CN1CCN(c2ccc(Cl)cc2NC(=O)c2cccc(S(=O)(=O)N(C)C)c2)CC1`: the inhibition is 1%.

`CN1CCN(/C=N/c2sc3c(c2C#N)CCCCC3)CC1`: the inhibition was 4%.

Regarding `CCOC(=O)C1CCCN(C(=O)c2ccc(CS(=O)(=O)Cc3ccccc3C)o2)C1` (stereo not given), the inhibition is 3%.

Regarding `COC(=O)c1ccccc1NC(=O)c1ccc(COc2ccccc2)o1`, the inhibition was 0%.

On to `COC(=O)C1C(=O)c2c([nH]c(C(=O)OCCOC(C)C)c2C)CC1C` (stereo not given), for which the inhibition is 0%.

In the case of `O=C(OCC#CCSc1nnc(-c2ccccc2)o1)c1cccs1`, the inhibition was 0%.

Take `COc1cccc(-n2ccnc2SCC(=O)N2CCc3ccccc32)c1`: the inhibition was 0%.

Consider `Cc1cccc2sc(NC(=O)CN(C)S(=O)(=O)c3cccs3)nc12`, for which the inhibition is 2%.

On to `COC(=O)Cc1c(C)nc2nc[nH]n2c1=O`, for which the inhibition is 0%.

In the case of `COc1ccccc1Nc1nc(N)nc(CN2CCN(c3ccccc3F)CC2)n1`, the inhibition was 0%.

For the molecule `COc1cc(CO)cc(-c2cc(CO)cc(OC)c2OC)c1OC`, the inhibition was 0%.

With `CCc1cc2c(=O)c(-c3nc4ccccc4[nH]3)coc2c(CN2CCC(C)CC2)c1O`, the inhibition was 4%.

As for `CSC1=NCCN1C(=O)c1ccc(S(=O)(=O)N2CCCC2)cc1`, the inhibition was 0%.

Turning to `Cc1nc2ccc(S(=O)(=O)NCC(=O)N3CCc4ccccc4C3)cc2s1`, the inhibition is 2%.

Take `CNCCCC12CCC(c3ccccc31)c1ccccc12`: the inhibition was 0%.

For the molecule `CC(=O)c1ccccc1NS(=O)(=O)c1c(C)nn(-c2ccccc2)c1C`, the inhibition is 0%.

In the case of `CCOCCCNC(=O)C1CCN(S(=O)(=O)c2c(C)noc2/C=C\c2ccc(OC)cc2)CC1`, the inhibition is 8%.

`CCc1cc(C)cc(OCCNC(=O)c2ncn[nH]2)c1`: the inhibition was 7%.

For the molecule `CCOC(=O)N1CCC(NC(=O)C2CCN(S(=O)(=O)c3cccc4cccnc34)CC2)CC1`, the inhibition was 0%.

With `NC(=O)c1nsnc1-c1ccccc1O`, the inhibition is 2%.

On to `COc1ccc(/C=N/n2cnnc2SCc2ccc(OC)cc2)cc1`, for which the inhibition was 0%.

For the molecule `O=C(O)CCNc1ccc2c(c1)OCCO2`, the inhibition was 0%.

Take `CCOC(=O)c1c(NC(=O)Cn2c(=O)oc3ccccc32)oc(C)c1C(C)=O`: the inhibition is 0%.

For `CCOC(=O)N1CCC(NC(=O)Cn2cc3c(n2)CCC(C)C3)CC1` (stereo not given), the inhibition is 0%.

On to `CCC(C)(C)n1nnnc1C(c1ccc(OC)c(OC)c1)N1CCN(c2ccccc2)CC1` (stereo not given), for which the inhibition was 0%.

Take `CCC1(CC)C(=O)C(C)(C)C(=O)OC1c1cccs1` (stereo not given): the inhibition is 0%.

Regarding `CCOC(=O)c1ccc(S(=O)(=O)NC2CCCCCCC2)n1C`, the inhibition is 0%.

Take `COc1ccc(C2N(C(=O)c3ccccc3)CCN2C(=O)c2ccccc2)cc1`: the inhibition was 0%.

For the molecule `COC(=O)c1ccc(C2NC(C(=O)O)CS2)cc1` (stereo not given), the inhibition was 0%.

On to `O=C(CCCN1C(=O)c2ccccc2C1=O)Oc1ccc(F)cc1`, for which the inhibition is 1%.

In the case of `CN(Cc1ccc(-n2cccn2)cc1)C(=O)c1cnn2c1NC(c1ccco1)CC2C(F)(F)F` (stereo not given), the inhibition is 0%.
